Assay outcomes as filed in PubChem BioAssay.
TWEAK-Fn14 inh: blocks TWEAK-Fn14 interaction in a reporter cell assay; TWEAK-stimulated Fn14 reporter cells, luciferase luminescence, 8 h; inhibition, % at 10 µM; actives 2% (n = 360,000); AID 1159606; in the data active = inhibition above about 50%
TROY signal inh: inhibitors of TROY-dependent NF-kB signaling; Q293 LMP1-TROYcd NF-kB luciferase reporter, 4 h; actives 0.98% (n = 360,000); inhibition, % at 10 µM;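 active = compounds whose plate-normalised and pattern-corrected inhibition of the luciferase reporter signal at the single screening dose is 50% or more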
HIF-2a inh: HIF-2a inhibition; 786-0 RCC cells HIF-2a reporter, luciferase luminescence, overnight; inhibition, % at 18.8 µM; actives 0.72% (n = 360,000);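 active = inhibition of the luminescence signal of 40% or more relative to plate controls, in a single-dose primary screen at 18.75 µM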
KKLEB tox: counter-screen for CF NF-kB inhibitors: cytotoxicity; KKLEB CF airway cells viability, ATPlite luminescence, overnight; stronger effect = lower value; cells stimulated with P. aeruginosa culture filtrate; activity change (cytotoxicity), % at 5 µM; actives 0.36% (n = 360,000); AID 602141;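 active = corrected activity change at or below -50% at 5 µM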
Peg3 promoter: inhibitors of Peg3 promoter; HeLa PEG-Prom luciferase reporter, luminescence, overnight; inhibition, % at 20 µM; actives 1.7% (n = 360,000);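 active = inhibition of at least 50% at 20 µM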
CF NFkB block: blocks PAF-induced NF-kB reporter in cystic fibrosis cells; KKLEB NF-kB-GFP reporter, GFP fluorescence overnight; inhibition, % at 5 µM; actives 0.86% (n = 360,000);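 active = at least 50% inhibition at 5 µM, scaled per plate between neutral and stimulator controls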;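 also: PAF is a Pseudomonas aeruginosa culture filtrate used as stimulus; plate controls were PAF-stimulated DMSO wells for no effect and unstimulated DMSO wells for full effect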
* hit, by the source's call; ! = not active in a repeat. The list is not random: actives were taken first. Their share in the collection is about 4%.

`Cc1cc(=O)oc2cc(OCC(=O)N3CCC(C(N)=O)CC3)ccc12` gave TWEAK-Fn14 inh -9, TROY signal inh -2, HIF-2a inh -3, KKLEB tox 17, Peg3 promoter 8 and CF NFkB block -12.
For CN(C)CCCNc1ncnc2sc(-c3ccccc3)cc12 the results were TWEAK-Fn14 inh -1, TROY signal inh -3, HIF-2a inh 1, KKLEB tox 4, Peg3 promoter 71* and CF NFkB block -21.
Screening CC1=C(/C=C/C(C)=C/C=C/C(C)=C/C(=O)Nc2ccc(O)cc2)C(C)(C)CCC1 returned TWEAK-Fn14 inh 20, TROY signal inh 17, HIF-2a inh 11, KKLEB tox -9, Peg3 promoter 61*! and CF NFkB block 4.
CC1(Cc2ccc(OC(F)(F)F)cc2)C(=O)Nc2ccc(S(=O)(=O)NC3CCCCC3)cc21 (centres undefined) was read as TWEAK-Fn14 inh 78*, TROY signal inh 52*, HIF-2a inh -34, KKLEB tox -11, Peg3 promoter 43 and CF NFkB block 20.
Screening O=C(NCc1ccc(F)cc1)c1cccc2c1C(=O)c1ccc(N3CCC(Cc4ccccc4)CC3)cc1S2(=O)=O returned TWEAK-Fn14 inh 5, TROY signal inh 1, HIF-2a inh 10, KKLEB tox -9, Peg3 promoter 4 and CF NFkB block -77.
For COc1ccc(OC)c(NC(=O)Nc2nc(C(N)CCc3ccccc3)cs2)c1 (centres undefined) the results were TWEAK-Fn14 inh 0, TROY signal inh 2, HIF-2a inh -23, KKLEB tox -18, Peg3 promoter 100* and CF NFkB block 24.
Screening CC(=O)N1CCC(C(=O)Nc2ccccc2)(N(Cc2ccccc2)C(=O)c2cccnc2)CC1 returned TWEAK-Fn14 inh 6, TROY signal inh 51*, HIF-2a inh -103, KKLEB tox 5, Peg3 promoter -132 and CF NFkB block -12.
For C#CCOC(=O)CN1C(=O)c2cccc3cccc(c23)C1=O the results were TWEAK-Fn14 inh 11, TROY signal inh -56, HIF-2a inh -93, KKLEB tox -1, Peg3 promoter -15 and CF NFkB block -37.
C[C@@H]1CN([C@@H](C)CO)S(=O)(=O)c2ccc(Br)cc2O[C@H]1CN(C)C(=O)Nc1ccc2c(c1)OCO2 was read as TWEAK-Fn14 inh -15, TROY signal inh -16, HIF-2a inh -6, KKLEB tox 5, Peg3 promoter -17 and CF NFkB block -3.
`O=C(c1ccc(N2C(=O)C3C4CC(C(Br)C4Br)C3C2=O)cc1)N1CCCCC1` (centres undefined) gave TWEAK-Fn14 inh -22, TROY signal inh -10, HIF-2a inh 8, KKLEB tox -8, Peg3 promoter 3 and CF NFkB block 19.
COc1ccccc1N(C)S(=O)(=O)c1ccc(C(=O)OCC(=O)c2c[nH]c3ccccc23)cc1 was read as TWEAK-Fn14 inh 51*, TROY signal inh 37, HIF-2a inh 19, KKLEB tox 15, Peg3 promoter 35 and CF NFkB block -9.
`Cc1cccc(OCc2nc(-c3ccccn3)n[nH]2)c1` gave TWEAK-Fn14 inh -6, TROY signal inh 61*, HIF-2a inh -42, KKLEB tox 1, Peg3 promoter -44 and CF NFkB block -7.
`COc1ccc(CC(=O)N(Cc2ccccc2)c2ccc(C)cc2)cc1OC` gave TWEAK-Fn14 inh 0, TROY signal inh -7, HIF-2a inh -8, KKLEB tox -10, Peg3 promoter 9 and CF NFkB block 9.
For O=C(Nc1ccc(NC(=O)c2ccco2)nc1)c1ccccn1 the results were TWEAK-Fn14 inh 52*, TROY signal inh -40, HIF-2a inh -42, KKLEB tox 4, Peg3 promoter -3 and CF NFkB block 1.
For CC(C)(C)OC(=O)NCc1ccc(NC(=O)c2nc[nH]c2C(=O)Nc2cc(Br)ccc2F)cc1 the results were TWEAK-Fn14 inh -32, TROY signal inh 2, HIF-2a inh -1, KKLEB tox -39, Peg3 promoter 14 and CF NFkB block 12.
COc1ccccc1C(=O)NC(=S)N1CCCc2ccccc21 was read as TWEAK-Fn14 inh 59*, TROY signal inh 49, HIF-2a inh -88, KKLEB tox -1, Peg3 promoter -45 and CF NFkB block -5.
Cc1cccc(C)c1-n1nnnc1C(c1ccnc2ccccc12)N1CCN(c2ccccc2F)CC1 (centres undefined) was read as TWEAK-Fn14 inh 12, TROY signal inh 4 and HIF-2a inh 14.
For COc1cc(OC)cc(OC(=O)C2CCN(C(=O)c3ccc(Cl)cc3)CC2)c1 the results were TWEAK-Fn14 inh 1, TROY signal inh -3, HIF-2a inh -6, KKLEB tox -11, Peg3 promoter 4 and CF NFkB block -26.
For C[C@]12CCC(=O)C=C1CC[C@@H]1[C@@H]2[C@@H](O)C[C@@]2(C)[C@H]1CC[C@]2(O)C(=O)CO the results were TWEAK-Fn14 inh -18, TROY signal inh 24, HIF-2a inh 30, KKLEB tox 3, Peg3 promoter -5 and CF NFkB block 73*.
For Cc1ccc(CSc2nnc(SCC(=O)N/N=C/c3ccc(C(=O)O)cc3)s2)cc1 the results were TWEAK-Fn14 inh 69*, TROY signal inh 15, HIF-2a inh -59, KKLEB tox 6, Peg3 promoter -16 and CF NFkB block 6.
`CCCCCCOC(=O)C[N+](C)(C)CCOC1CC2CCC1(C)C2(C)C` (centres undefined) gave TWEAK-Fn14 inh -1, TROY signal inh 4, HIF-2a inh 12, KKLEB tox -6, Peg3 promoter 3 and CF NFkB block 17.
Screening CC(=O)N1c2ccccc2N=C(c2ccc3c(c2)OCO3)C1C(=O)NCc1ccccc1 (centres undefined) returned HIF-2a inh -150.
Screening O=C(COc1ccc2c(-c3ccccc3)cc(=O)oc2c1)Nc1ccc(CCO)cc1 returned TWEAK-Fn14 inh 22, TROY signal inh 13, HIF-2a inh -1, KKLEB tox -1, Peg3 promoter 5 and CF NFkB block -6.
`COc1cc2c(cc1NC(=O)Nc1ccc(C)cc1)oc1ccccc12` gave TWEAK-Fn14 inh -6, TROY signal inh -55, HIF-2a inh -117, KKLEB tox 16, Peg3 promoter -68 and CF NFkB block -3.
`c1ccc(COc2ncnc3c2ncn3CCCN2CCN(Cc3cccc4ccccc34)CC2)cc1` gave TWEAK-Fn14 inh 43, TROY signal inh 30, HIF-2a inh -21, KKLEB tox -8, Peg3 promoter 101* and CF NFkB block 1.
